# Records with an inconclusive call do not appear. Active and inactive are the calls of the source. Rule for the calls: active = hit-call score of the fitted dose curve at least 0.9, where 1 is the maximum; inconclusive = response in the unintended direction; inactive = score below 0.9.
# Key:
# [1] = system: frog Estrogen Receptor (ESR1), gene 398734; experiment: ATG_frER1_XSP1: Attagene TRANS-FACTORIAL Multi-Species (XSP1) HepG2 Assay for frog Estrogen Receptor (ESR1) (AID 2283777)
# How it was run: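 HepG2 cells transiently transfected with frog ER–GAL4 chimera and GAL4-UAS reporter, with 3 nM 6-alpha-fluorotestosterone present; 24 h dosing, reporter mRNA quantified by RT-PCR and capillary electrophoresis, gain of signal versus DMSO.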
# [2] = molecular target: chicken Estrogen Receptor (ESR1), ESR1 (gene 396099) (UniProt P06212); experiment: ATG_chERa_XSP1: Attagene TRANS-FACTORIAL Multi-Species (XSP1) HepG2 Assay for chicken Estrogen Receptor (ESR1) (AID 2283779)
# chicken Estrogen Receptor (ESR1), ESR1 (gene 396099), sequence (P06212 whole entry, looked up, the tested form may be a part): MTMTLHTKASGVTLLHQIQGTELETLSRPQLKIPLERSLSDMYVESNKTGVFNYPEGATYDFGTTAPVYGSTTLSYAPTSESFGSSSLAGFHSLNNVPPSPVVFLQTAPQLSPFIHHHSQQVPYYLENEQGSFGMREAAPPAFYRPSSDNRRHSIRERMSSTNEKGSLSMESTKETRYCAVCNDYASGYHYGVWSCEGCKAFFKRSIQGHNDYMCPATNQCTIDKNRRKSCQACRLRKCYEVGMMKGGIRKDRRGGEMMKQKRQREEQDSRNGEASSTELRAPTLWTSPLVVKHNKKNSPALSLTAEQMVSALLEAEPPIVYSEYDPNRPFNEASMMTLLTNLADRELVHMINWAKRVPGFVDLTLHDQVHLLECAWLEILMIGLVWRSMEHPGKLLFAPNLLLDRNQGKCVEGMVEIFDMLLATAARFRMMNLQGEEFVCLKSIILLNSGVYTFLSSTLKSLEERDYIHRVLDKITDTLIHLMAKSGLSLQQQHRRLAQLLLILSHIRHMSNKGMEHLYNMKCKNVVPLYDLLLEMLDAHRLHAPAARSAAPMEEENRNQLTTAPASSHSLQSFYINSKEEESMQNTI
# How it was run: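 HepG2 cells transiently transfected with GAL4-UAS reporter units for chimeric chicken ERα-Gal4, dosed 24 h with 3 nM 6-alpha-fluorotestosterone present. Reporter mRNA by RT-PCR and capillary electrophoresis; gain-of-signal fit versus DMSO.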
# [3] = system: turtle Estrogen Receptor (ESR1), gene 101933533; experiment: ATG_trERa_XSP1: Attagene TRANS-FACTORIAL Multi-Species (XSP1) HepG2 Assay for turtle Estrogen Receptor (ESR1) (AID 2283781)
# Method: ATG_XSP1_multi-species_TRANS is a cell-based, multiplexed assay created by modifying the existing Attagene TRANS-FACTORIAL system to include a panel of nuclear receptors from some or all the following species: human (Homo sapiens), mouse (Mus musculus), frog (Xenopus laevis), zebrafish (Danio rerio), chicken (Gallus gallus), and turtle (Chrysemys picta). The ECOTOX-FACTORIAL format uses HepG2, a human liver cell line, with measurements taken at 24 hours after chemical dosing in a 24-well plate. Xsp1 included 3 nM 6-alpha-fluorotestosterone to partially stimulate the androgen receptor.ATG_trERa_XSP1 is one of 29 assay components measured or calculated from the ATG_XSP1_multi-species_TRANS assay. It is designed to make measurements of mRNA induction, a form of inducible reporter, as detected with fluorescence intensity signals by Reverse transcription polymerase chain reaction (RT-PCR) and Capillary electrophoresis technology.The assay endpoint ATG_trERa_XSP1 was analyzed in the positive analysis fitting direction relative to DMSO as the negative control and baseline of activity. […] Furthermore, this assay endpoint can be referred to as a primary readout, because this assay has produced multiple assay endpoints where this one serves a reporter gene function. […]
# [4] = molecular target: Estrogen receptor beta (Homo sapiens) (UniProt Q92731); experiment: ATG_hERb_XSP1: Attagene TRANS-FACTORIAL Multi-Species (XSP1) HepG2 Assay for human Estrogen Receptor (ESR2) (AID 2283788)
# Estrogen receptor beta (Homo sapiens), sequence (Q92731 whole entry, looked up, the tested form may be a part): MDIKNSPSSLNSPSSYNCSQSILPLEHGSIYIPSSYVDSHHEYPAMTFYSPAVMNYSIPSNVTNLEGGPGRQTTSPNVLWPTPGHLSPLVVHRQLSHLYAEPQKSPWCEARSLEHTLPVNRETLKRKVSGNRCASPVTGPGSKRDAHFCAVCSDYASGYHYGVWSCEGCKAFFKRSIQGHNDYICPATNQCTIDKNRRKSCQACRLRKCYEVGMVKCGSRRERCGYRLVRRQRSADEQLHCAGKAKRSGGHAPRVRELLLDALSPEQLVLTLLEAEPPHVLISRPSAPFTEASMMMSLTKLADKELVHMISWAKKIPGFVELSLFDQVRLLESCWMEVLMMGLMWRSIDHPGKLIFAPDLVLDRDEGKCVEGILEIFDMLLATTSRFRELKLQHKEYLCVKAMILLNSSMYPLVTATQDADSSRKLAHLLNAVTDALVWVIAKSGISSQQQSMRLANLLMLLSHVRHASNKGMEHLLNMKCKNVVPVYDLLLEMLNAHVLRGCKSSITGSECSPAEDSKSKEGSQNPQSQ
# How it was run: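 HepG2 cells transiently transfected with GAL4-UAS multiplexed reporter units, 3 nM 6-alpha-fluorotestosterone present; 24 h exposure. Reporter mRNA measured by RT-PCR, fluorescent labelling and capillary electrophoresis; gain of signal fitted against DMSO.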
# [5] = ATG_M_06_XSP1: Attagene TRANS-FACTORIAL Multi-Species (XSP1) HepG2 Assay for M06 Transcription Factor (Internal Marker) (AID 2283790)
# How it was run: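 Transfected HepG2 multi-reporter system treated 24 h in the presence of 3 nM 6-alpha-fluorotestosterone. The M06 internal marker transcript was quantified by RT-PCR with capillary electrophoresis as a background control, and gain of signal was scored versus DMSO.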
# [6] = ATG_M_61_XSP1: Attagene TRANS-FACTORIAL Multi-Species (XSP1) HepG2 Assay for M61 Transcription Factor (Internal Marker) (AID 2283797)
# How it was run: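 HepG2 cells transiently transfected with multiplexed GAL4-driven reporter units, dosed 24 h with 3 nM 6-alpha-fluorotestosterone present. Reporter mRNA quantified by RT-PCR, 6-FAM labelling, HpaI digestion and capillary electrophoresis; internal-marker background control, gain of signal versus DMSO.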
# AR (gene 367) = AR (gene 367) (UniProt P10275); experiment: ACEA_AR_agonist_80hr: ACEA Biosciences xCELLigence Real-Time Cell Analysis on Androgen Receptor Agonism for Proliferation (AID 2283783);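 note: hits increase impedance growth signal above DMSO baseline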
# AR (gene 367), sequence (P10275 whole entry, looked up): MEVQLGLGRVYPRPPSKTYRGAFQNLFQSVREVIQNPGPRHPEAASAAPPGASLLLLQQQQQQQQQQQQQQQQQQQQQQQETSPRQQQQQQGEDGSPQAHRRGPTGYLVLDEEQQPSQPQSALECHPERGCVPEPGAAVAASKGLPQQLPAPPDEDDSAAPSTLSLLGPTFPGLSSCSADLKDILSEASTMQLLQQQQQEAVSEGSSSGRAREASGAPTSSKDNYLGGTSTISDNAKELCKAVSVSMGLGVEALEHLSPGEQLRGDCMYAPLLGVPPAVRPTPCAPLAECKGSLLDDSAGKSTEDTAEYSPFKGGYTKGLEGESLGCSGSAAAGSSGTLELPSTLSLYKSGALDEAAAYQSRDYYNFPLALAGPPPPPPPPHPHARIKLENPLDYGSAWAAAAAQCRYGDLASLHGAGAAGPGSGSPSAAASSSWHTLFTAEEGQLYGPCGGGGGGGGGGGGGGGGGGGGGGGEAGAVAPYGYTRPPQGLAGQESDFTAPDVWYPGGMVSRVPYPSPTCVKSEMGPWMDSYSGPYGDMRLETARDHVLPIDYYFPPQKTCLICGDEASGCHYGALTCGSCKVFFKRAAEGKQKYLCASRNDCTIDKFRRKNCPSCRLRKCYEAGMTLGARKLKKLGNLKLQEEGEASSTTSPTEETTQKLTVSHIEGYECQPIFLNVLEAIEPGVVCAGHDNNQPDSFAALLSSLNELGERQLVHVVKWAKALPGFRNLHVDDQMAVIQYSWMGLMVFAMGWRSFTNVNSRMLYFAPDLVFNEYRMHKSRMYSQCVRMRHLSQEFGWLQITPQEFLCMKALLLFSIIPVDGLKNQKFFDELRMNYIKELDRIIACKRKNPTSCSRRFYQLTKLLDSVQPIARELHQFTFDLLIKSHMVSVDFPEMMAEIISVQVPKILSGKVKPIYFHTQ
# How it was run: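 Proliferation of 22Rv1 prostate cancer cells tracked by electrical impedance, endpoint taken at 80 hours after dosing. Eight-point 1:4 dilutions from 100 uM maximum final, duplicate; testosterone and MG132 as positive controls, assay media as negative.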
# [7] = ACEA_ER_AUC_viability: ACEA Biosciences xCELLigence Real-Time Cell Analysis on Estrogen Receptor Agonism for Viability (AID 2283782);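 note: continuous compound exposure with impedance area under curve over 80 h; hit means loss of impedance signal meaning reduced cell growth or viability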
# How it was run: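 T47D cells preconditioned in phenol red-free RPMI with charcoal-stripped FBS, then dosed with 8-point 1:4 series from 100 uM (up to 0.5% DMSO). Impedance monitored up to ~80 h; area-under-curve loss versus DMSO taken as viability.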
# [8] = STM_H9_NormalizedViability: Cytotoxicity Assessment at 120 hours in the Stemina devTOX quickPredict H9 human embryonic stem cell (hESC)-based Assay (AID 2283784)
# How it was run: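 Pluripotent H9 cells dosed, fresh medium plus compound q24h → cell layer read by CellTiter-Fluor → RFU blank-corrected, normalized to DMSO 0.1% mean. Loss-of-signal fit, DMSO as baseline.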
smiles,measurement,setting,value
CC(=O)O[C@]1(C(C)=O)CC[C@H]2[C@@H]3C=C(Cl)C4=CC(=O)[C@@H]5C[C@@H]5[C@]4(C)[C@H]3CC[C@@]21C,AC50,[1],4.61 µM (active)
same,AC50,[2],5.26 µM (active)
same,AC50,[3],3.25 µM (active)
same,AC50,[4],8.21 µM (active)
same,outcome,[5],inactive
same,outcome,[6],inactive
CC(C)OC(=O)C(C)(C)Oc1ccc(C(=O)c2ccc(Cl)cc2)cc1,outcome,AR (gene 367),inactive
CC(=O)CC(c1ccccc1)c1c(O)c2ccccc2oc1=O (stereo unspecified),outcome,[7],inactive
same,outcome,[8],inactive
Cc1cc(Cc2ccc(N)c(C)c2)ccc1N,outcome,[8],inactive
O=Cc1ccccc1C=O,outcome,[7],inactive
Nc1nc(Cl)nc2c1ncn2[C@H]1C[C@H](O)[C@@H](CO)O1,AC50,[7],0.0619 µM (active)
same,AC50,[8],0.902 µM (active)
CCCCCCCCCCCCCCOS(=O)(=O)O,AC50,[7],74.5 µM (active)
O=C(Oc1ccccc1)c1cccc(C(=O)Oc2ccccc2)c1,outcome,AR (gene 367),inactive
same,outcome,[8],inactive
NC(=Nc1ccccc1)Nc1ccccc1,AC50,[7],1.79 µM (active)
same,outcome,[8],inactive
COc1ccc(C(=O)Nc2nc3ccccc3c(NCc3ccccc3)c2C#N)cc1,outcome,[7],inactive
N[C@@H](Cc1c[nH]c2ccccc12)C(=O)O,outcome,[7],inactive
same,outcome,[8],inactive
COC(=O)[C@H]1[C@H]2C[C@@H]3c4[nH]c5cc(OC)ccc5c4CCN3C[C@H]2C[C@@H](OC(=O)c2cc(OC)c(OC)c(OC)c2)[C@@H]1OC,AC50,[7],60.5 µM (active)
same,outcome,[8],inactive
CC(=O)[C@@]1(O)CC[C@H]2[C@@H]3CCC4=CC(=O)CC[C@]4(C)[C@H]3CC[C@@]21C,outcome,[8],inactive
CC(C)COC(=O)CCCCC(=O)OCC(C)C,outcome,[7],inactive
CC(=O)OCC(COC(C)=O)OC(C)=O,outcome,[7],inactive
